Results: PubChem BioAssay (Tox21)
Inconclusive results are not listed. Entries that show only a call come without a potency. Unmarked numbers belong to inactive results. Calls of active or inactive are those of the source. Unless noted, calls follow the shape of the dose curve; as a rule, active = well fitted curve in the direction sought with a large enough effect in the repeat runs; inconclusive = weak or mixed curves; inactive = no such curve, though single readings can be large; an effect the other way counts as inactive or inconclusive.

Experiments:
[1] = qHTS assay for identifying genotoxic compounds that show differential cytotoxicity against isogenic chicken DT40 cell lines with known DNA damage response pathways - wild type cell line (AID 743012); also: nearly all actives have a fitted effect of over 60% in size
Method in brief: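 Viability by ATP luminescence (CellTiter-Glo, 30 min RT) after 40 h compound treatment at 37 C/5% CO2, using 300 parental DNA repair-proficient DT40 cells per well.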

[2] = qHTS assay for identifying genotoxic compounds that show differential cytotoxicity against isogenic chicken DT40 cell lines with known DNA damage response pathways - Rad54/Ku70 mutant cell line (AID 743015); also: nearly all actives have a fitted effect of over 60% in size; also: potency is read from the fitted curve at half-maximal effect
[3] = qHTS assay to identify small molecule antagonists of the androgen receptor (AR) signaling pathway - cell viability counter screen (AID 743033; also: nearly all actives have a fitted effect of over 45% in size)
[4] = qHTS assay to identify small molecule antagonists of the androgen receptor (AR) signaling pathway using the MDA cell line - cell viability counter screen (AID 743041; also: nearly all actives have a fitted effect of over 45% in size)
Method in brief: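 In this qHTS counter assay, fluorescence intensity after CellTiter-Fluor addition indicated viability of MDA-kb2 AR-luc cells given compounds and R1881 for 16 h at 37C.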

[5] = qHTS assay to identify small molecule antagonists of the thyroid receptor (TR) signaling pathway - cell viability counter screen (AID 743064); also: nearly all actives have a fitted effect of over 50% in size; also: potency is read from the fitted curve at half-maximal effect
Method in brief: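 In rat pituitary GH3.TRE-Luc reporter cells co-exposed to compound and 1 nM T3 for 23.5 h, cytotoxicity was assessed with CellTiter-Fluor in the same wells, read by fluorescence.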

[6] = qHTS assay to identify small molecule antagonists of the thyroid receptor (TR) signaling pathway (AID 743065); also: nearly all actives have a fitted effect of over 55% in size; also: potency is read from the fitted curve at half-maximal effect
Method in brief: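 GH3.TRE-Luc rat pituitary cells carrying two TR response elements driving luciferase were plated for 4 h, given compound plus 1 nM T3 (final), and incubated 23.5 h at 37 C. ONE-Glo luminescence measured reporter inhibition; CellTiter-Fluor fluorescence tracked cytotoxicity.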

[7] = system: thyroid hormone receptor (rat, GH3 cells); assay: qHTS assay to identify small molecule agonists of the thyroid receptor (TR) signaling pathway (AID 743066; calls by dose curve)
[8] = qHTS assay to identify small molecule antagonists of the estrogen receptor alpha (ER-alpha) signaling pathway - cell viability counter screen (AID 743074; calls by dose curve;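 also: HEK293 cells carrying ER-alpha-UAS-bla reporter stimulated with 17beta-estradiol; nearly all actives have a fitted effect of over 45% in size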)
[9] = qHTS assay to identify small molecule antagonists of the estrogen receptor alpha (ER-alpha) signaling pathway using the BG1 cell line - cell viability counter screen (AID 743081);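 also: compound given together with 17beta-estradiol as the ER stimulus; series mostly up to about 70 µM; nearly all actives have a fitted effect of over 45% in size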
[10] = qHTS assay to identify small molecule antagonists of the glucocorticoid receptor (GR) signaling pathway - cell viability counter screen (AID 720693); also: nearly all actives have a fitted effect of over 55% in size
[11] = qHTS assay for identifying genotoxic compounds that show differential cytotoxicity against isogenic chicken DT40 cell lines with known DNA damage response pathways - Rev3 mutant cell line (AID 743014); also: nearly all actives have a fitted effect of over 55% in size
Aromatase (Homo sapiens) = Aromatase (Homo sapiens) (UniProt P11511); assay: qHTS assay to identify aromatase inhibitors (AID 743083); also: series mostly up to about 70 µM; nearly all actives have a fitted effect of over 55% in size
[12] = qHTS assay to identify aromatase inhibitors - cell viability counter screen (AID 743084); also: potency is read from the fitted curve at half-maximal effect
[13] = target: Estrogen receptor (Homo sapiens) (UniProt P03372); assay: qHTS assay to identify small molecule agonists of the estrogen receptor alpha (ER-alpha) signaling pathway (AID 743075; calls by dose curve;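 also: HEK293 GripTite cells with ER-alpha and UAS-driven beta-lactamase reporter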)
[14] = qHTS assay to identify small molecule antagonists of the estrogen receptor alpha (ER-alpha) signaling pathway using the BG1 cell line (AID 743080; calls by dose curve;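 also: BG1 cells stimulated with 17beta-estradiol alongside compound; series mostly up to about 70 µM; nearly all actives have a fitted effect of over 25% in size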)
Method in brief: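 Quantitative HTS on the Tox21 10K library: BG1 cells with endogenous ER-alpha and ERE-luciferase reporter, 17beta-estradiol stimulation, 21.5 h compound exposure, luminescence endpoint with parallel fluorescence cytotoxicity counter-read.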

[15] = target: Estrogen receptor (Homo sapiens) (UniProt P03372); assay: qHTS assay to identify small molecule antagonists of the estrogen receptor alpha (ER-alpha) signaling pathway (AID 743069; active = well fitted curve in the direction sought with a large enough effect in the signal ratio in the repeat runs, not every such curve was filed as active; the % refers to the signal ratio)
Method in brief: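 A 17beta-estradiol challenge was applied right after compound transfer to ER-alpha-UAS-bla HEK293 cells previously kept in charcoal-stripped serum. Plates stood 18 hr at 37C and 5% CO2; fluorescence was read following 2 hr FRET substrate loading at room temperature.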

[16] = target: Androgen receptor (Homo sapiens) (UniProt P10275); assay: qHTS assay to identify small molecule antagonists of the androgen receptor (AR) signaling pathway (AID 743035; active = well fitted inhibition curve with a large enough effect in the signal ratio in the repeat runs, not every such curve was filed as active; the % refers to the signal ratio)
Method in brief: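 Antagonist mode: AR-bla HEK293 cells co-treated with test compounds and agonist R1881 for 16 h at 37C, 5% CO2. Beta-lactamase activity read as FRET fluorescence after 2 h room-temperature substrate loading.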

[17] = target: Androgen receptor (Homo sapiens) (UniProt P10275); assay: qHTS assay to identify small molecule agonists of the androgen receptor (AR) signaling pathway (AID 743036; active = well fitted activation curve with a large enough effect in the signal ratio in the repeat runs, with a control signal flat, not every such curve was filed as active; the % refers to the signal ratio)
Method in brief: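 Cell-based FRET reporter assay: HEK293 line with a UAS-beta-lactamase construct, compounds added in DMSO, 16 h exposure at 37C, then 2 h substrate step at room temperature and fluorescence intensity read.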

[18] = target: Androgen receptor (Homo sapiens) (UniProt P10275); assay: qHTS assay to identify small molecule antagonists of the androgen receptor (AR) signaling pathway using the MDA cell line (AID 743042; also: nearly all actives have a fitted effect of over 55% in size)
Method in brief: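 MDA-kb2 cells (human breast carcinoma, stably carrying an MMTV-luciferase reporter responsive to AR and GR) were plated at 3,000 cells/well and preincubated 5 hr at 37C, then given compound plus R1881 agonist for 16 h. ONE-Glo luminescence was read.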

[19] = target: Estrogen receptor (Homo sapiens) (UniProt P03372); assay: qHTS assay to identify small molecule agonists of the estrogen receptor alpha (ER-alpha) signaling pathway using the BG1 cell line (AID 743079); also: nearly all actives have a fitted effect of over 20% in size

Sequence of Estrogen receptor (Homo sapiens) (P03372 whole entry, looked up): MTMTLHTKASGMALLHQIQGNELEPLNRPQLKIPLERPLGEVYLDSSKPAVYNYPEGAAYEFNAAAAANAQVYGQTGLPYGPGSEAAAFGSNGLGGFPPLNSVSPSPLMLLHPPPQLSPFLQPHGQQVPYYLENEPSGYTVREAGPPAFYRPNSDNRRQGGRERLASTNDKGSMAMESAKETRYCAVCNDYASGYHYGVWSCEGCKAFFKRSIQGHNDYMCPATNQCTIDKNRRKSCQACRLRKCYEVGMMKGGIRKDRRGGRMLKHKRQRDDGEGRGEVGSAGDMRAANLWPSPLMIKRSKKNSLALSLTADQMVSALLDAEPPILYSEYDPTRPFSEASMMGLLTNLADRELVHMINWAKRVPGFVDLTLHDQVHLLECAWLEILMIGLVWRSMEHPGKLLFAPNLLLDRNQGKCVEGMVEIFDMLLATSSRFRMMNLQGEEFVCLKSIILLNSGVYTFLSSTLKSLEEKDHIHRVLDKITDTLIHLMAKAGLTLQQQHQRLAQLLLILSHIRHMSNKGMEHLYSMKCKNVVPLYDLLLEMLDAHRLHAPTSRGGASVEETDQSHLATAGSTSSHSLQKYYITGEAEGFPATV
Sequence of Aromatase (Homo sapiens) (P11511 whole entry, looked up): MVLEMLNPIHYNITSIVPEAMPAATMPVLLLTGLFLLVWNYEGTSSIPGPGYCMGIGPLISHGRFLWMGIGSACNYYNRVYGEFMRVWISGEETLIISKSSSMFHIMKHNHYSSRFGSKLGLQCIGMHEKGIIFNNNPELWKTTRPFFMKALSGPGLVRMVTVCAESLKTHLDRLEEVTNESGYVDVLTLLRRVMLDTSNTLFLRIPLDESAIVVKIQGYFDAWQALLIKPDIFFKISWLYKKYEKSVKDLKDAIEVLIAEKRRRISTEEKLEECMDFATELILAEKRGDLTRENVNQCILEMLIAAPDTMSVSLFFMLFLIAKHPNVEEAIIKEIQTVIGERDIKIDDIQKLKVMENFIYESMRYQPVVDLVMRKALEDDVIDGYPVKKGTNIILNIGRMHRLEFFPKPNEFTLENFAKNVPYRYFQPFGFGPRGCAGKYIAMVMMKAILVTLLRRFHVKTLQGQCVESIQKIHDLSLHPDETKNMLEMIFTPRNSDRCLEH
Sequence of Androgen receptor (Homo sapiens) (P10275 whole entry, looked up): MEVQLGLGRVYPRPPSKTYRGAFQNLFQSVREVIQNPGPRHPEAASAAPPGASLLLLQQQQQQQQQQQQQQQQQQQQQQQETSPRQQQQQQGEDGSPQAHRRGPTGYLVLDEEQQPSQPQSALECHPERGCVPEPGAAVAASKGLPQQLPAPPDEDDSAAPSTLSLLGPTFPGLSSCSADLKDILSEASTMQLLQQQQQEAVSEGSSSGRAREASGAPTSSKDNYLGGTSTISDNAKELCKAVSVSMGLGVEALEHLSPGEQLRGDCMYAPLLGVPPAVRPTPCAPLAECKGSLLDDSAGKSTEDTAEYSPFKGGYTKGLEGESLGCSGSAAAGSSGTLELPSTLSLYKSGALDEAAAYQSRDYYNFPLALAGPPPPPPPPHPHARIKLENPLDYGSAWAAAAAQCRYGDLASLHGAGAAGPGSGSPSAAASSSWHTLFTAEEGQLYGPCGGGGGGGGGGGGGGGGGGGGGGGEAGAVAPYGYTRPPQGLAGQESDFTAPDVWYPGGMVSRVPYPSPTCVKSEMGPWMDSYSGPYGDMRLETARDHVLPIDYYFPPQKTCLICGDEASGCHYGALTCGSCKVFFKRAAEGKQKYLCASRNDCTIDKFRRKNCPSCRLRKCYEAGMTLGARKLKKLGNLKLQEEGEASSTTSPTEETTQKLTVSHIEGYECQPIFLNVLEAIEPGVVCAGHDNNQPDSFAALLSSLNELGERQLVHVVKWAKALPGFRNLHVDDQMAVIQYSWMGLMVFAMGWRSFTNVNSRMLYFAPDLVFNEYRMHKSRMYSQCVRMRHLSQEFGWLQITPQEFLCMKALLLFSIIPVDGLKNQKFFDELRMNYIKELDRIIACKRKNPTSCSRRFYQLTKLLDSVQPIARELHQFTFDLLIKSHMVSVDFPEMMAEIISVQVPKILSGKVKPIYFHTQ

Structure (SMILES)	Potency [1]	Potency [2]	outcome [3]	Potency [4]	Potency [5]	Potency [6]	outcome [7]	Potency [8]	Potency [9]	outcome [10]	Potency [11]	Potency (Aromatase (Homo sapiens))	Potency [12]	outcome [13]	outcome [14]	Potency [15]	Potency [16]	outcome [17]	outcome [18]	Potency [19]
Nc1ccc2ccccc2c1S(=O)(=O)O	inactive	inactive	inactive	inactive	inactive	inactive	inactive	inactive	inactive	–	–	–	–	–	–	–	–	–	–	–
CC(C)Nc1nc(N)nc(Cl)n1	–	inactive	inactive	inactive	–	inactive	inactive	inactive	inactive	inactive	inactive	inactive	inactive	–	–	–	–	–	–	–
C[C@]12CCC(=O)C=C1CC[C@@H]1[C@@H]2CC[C@@]2(C)[C@H]1CC[C@]2(O)C(=O)CO	–	–	inactive	inactive	inactive	–	inactive	inactive	inactive	inactive	–	inactive	inactive	inactive	inactive	–	–	–	–	–
C1CCOC1	–	–	inactive	inactive	inactive	–	–	inactive	inactive	inactive	–	inactive	inactive	–	–	–	–	–	–	–
COc1cc2c(cc1N)oc1ccccc12	–	62.4 µM (active)	inactive	inactive	inactive	inactive	inactive	inactive	inactive	inactive	–	inactive	inactive	–	–	–	–	–	–	–
O=C(O)[C@@H]1CSCN1	–	inactive	inactive	inactive	inactive	inactive	inactive	inactive	–	inactive	–	inactive	inactive	–	–	–	–	–	–	–
CCOC(=O)CS	–	–	–	inactive	inactive	–	inactive	inactive	inactive	inactive	–	inactive	inactive	–	–	–	–	–	–	–
CN1[C@@H]2CC[C@H]1CC(OC(=O)c1c[nH]c3ccccc13)C2 (stereo partly specified)	–	inactive	inactive	–	23.7 µM (active)	26.6 µM (active)	inactive	inactive	inactive	inactive	–	inactive	inactive	–	–	–	–	–	–	–
CN1CCN(c2c(F)cc3c(=O)c(C(=O)O)cn(CCF)c3c2F)CC1	–	–	inactive	inactive	inactive	inactive	inactive	inactive	–	inactive	–	inactive	inactive	inactive	inactive	inactive	–	–	–	–
Oc1ccccc1C=NCc1ccccc1	–	–	inactive	inactive	inactive	–	inactive	inactive	inactive	inactive	–	inactive	inactive	–	–	–	–	–	–	–
CC(C)c1ccccc1	–	inactive	–	–	inactive	inactive	inactive	inactive	inactive	inactive	inactive	–	inactive	inactive	inactive	inactive	inactive	inactive	inactive	inactive
O=C(C(Cl)Cl)N1CCOC12CCCCC2	–	–	inactive	–	–	–	–	inactive	inactive	–	–	inactive	–	inactive	inactive	inactive	–	–	–	inactive
COc1cc(N)c(Cl)cc1C(=O)NC1CCN(Cc2ccccc2)CC1	–	–	–	inactive	inactive	–	–	inactive	inactive	inactive	–	–	inactive	inactive	inactive	inactive	–	–	–	inactive
O=C1N(c2ccccc2)c2ccccc2C1(Cc1ccncc1)Cc1ccncc1	–	inactive	inactive	inactive	inactive	inactive	inactive	–	inactive	inactive	–	inactive	inactive	inactive	inactive	inactive	–	–	–	inactive
CN1C(=O)CC(c2ccccc2)C1=O (stereo unspecified)	–	inactive	inactive	inactive	–	inactive	inactive	inactive	inactive	inactive	inactive	inactive	inactive	–	–	–	–	–	–	–
Cc1cc2c(s1)Nc1ccccc1N=C2N1CCN(C)CC1	–	–	inactive	inactive	13.3 µM (active)	–	inactive	inactive	inactive	inactive	–	inactive	23.7 µM (active)	inactive	inactive	inactive	–	–	–	inactive
